Source: PubChem BioAssay
Rows were chosen to be rich in hits. Some 6.5% of all compounds tested hit in one or more screens of this group.
IL-1B inflam inh: blocks inflammasome-driven IL-1 beta release; activity change, % at 57.5 µM; AID 743279; THP-1 LPS/ATP IL-1B secretion, AlphaLISA, 16 h; hits give low values; actives 4.7% (n = 360,000); in the data active means activity change below about -50%; inconclusive means mostly about -30% to -49%; further: on the % scale 0 is the no-effect control and ±100 the full control effect
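Secreted IL-1B measured by AlphaLISA bead assay after 16 h compound exposure of THP-1 cells; compounds (final up to 57.5 uM) added 1 h before LPS (250 ng/mL) and ATP (1.25 mM) stimulation; lower signal means less secretion.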
TGFb SMAD3 inh: TGF-b pathway inhibition; actives 1.2% (n = 410,000); Potency, µM (highest dose often 46.1 µM), inactives show at the highest dose activity, negative = inhibition, usual class: inhibitors; HepG2 CAGA-GFP TGF-b/SMAD3 reporter, GFP fluorescence, 18 h; TGF-beta stimulated, 500 pg/mL final; AID 588855; further: potency means the concentration at half of the fitted maximal effect; on the % scale 0 is the no-effect control and ±100 the full control effect; nearly all actives have a fitted effect of over 65% in size
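GFP signal (ex488/em500-530) from TGF-beta-stimulated HEPG2 CAGA-GFP cells, 500 pg/mL final, 18 h at 37 degrees C in DMEM plus 1% FBS, normalized to unstimulated and DMSO-stimulated controls.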
HT1080NT lethal: kills 2HG-producing HT-1080-NT fibrosarcoma cells. HT-1080-NT fibrosarcoma viability, CellTiter-Glo ATP luminescence, 48 h. Potency, µM (doses to about 46.1 µM), for inactives: top-dose activity, negative = less viability, hits mostly cytotoxic. actives 1.6% (n = 360,000). AID 686970;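 further: NT is the 2HG producing partner of a matched IDH1 knockdown line; potency means the concentration at half of the fitted maximal effect; 0% = DMSO-treated cells and -100% = media-only wells without cells; nearly all actives have a fitted effect of over 55% in size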
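750 cells/well, RPMI + 5% FBS; 2 h settle, compound pin-transfer, 48 h at 37 degrees C. CellTiter-Glo 10 min RT, luminescence. Normalized to DMSO and media-only wells.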
Giardia kill: kills Giardia lamblia | activity change, % at 7.66 µM, hits read low | Giardia lamblia trophozoite viability | actives 0.15% (n = 340,000); in the data active means activity change below about -80%; inconclusive means between about -30% and that limit;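 further: parasites exposed to compound for two days anaerobically before the ATP read; on the % scale 0 is the no-effect control and ±100 the full control effect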
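ATP-content bioluminescence gauges trophozoite survival. Cells (100/well) receive compound and incubate anaerobically for 48 hrs at 37 deg C; detection reagent follows for 15-30 min at room temperature.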
HT1080 IDH1KD tx: HT-1080 IDH1 knockdown cell toxicity (counter line); actives 2% (n = 360,000); HT-1080 IDH1 knockdown viability, ATP luminescence, 48 h; Potency, µM (highest dose often 46.1 µM), for the others: top-dose activity, negative = toxicity, hits mostly cytotoxic;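 further: potency means the concentration at half of the fitted maximal effect; 0% = DMSO wells and -100% = cell-free medium wells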
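Luminescent ATP read-out (CellTiter-Glo, 10 min at room temperature) after 48 h compound exposure at 37 °C gave viability of IDH1-knockdown HT-1080 cells. Activity was normalised to DMSO and cell-free wells, then fitted as concentration-response curves.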
HepG2 viability: counter-screen for TGF-b inhibitors: cytotoxicity in HepG2 cells; actives 0.76% (n = 410,000); AID 588856; HepG2 CAGA-GFP viability, ATP luminescence, 18 h; Potency, µM (doses to about 46.1 µM), without a hit: at the highest dose activity change, negative = cytotoxicity, most hits filed as cytotoxic; further: potency means the concentration at half of the fitted maximal effect
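CellTiter-Glo luminescence gave cytotoxicity after 18 hours at 37 degrees C. The cells were HepG2 CAGA-GFP in 1% FBS DMEM, stimulated with 500 pg/mL TGF-beta after compound addition. %Activity was normalised to no-cell wells (complete cell-killing) and DMSO (no toxicity), and curves were fitted and classified.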
Active calls of the source: *; ? = inconclusive; / = no result shown; [ ] = remark or other dose. Unless noted, the call rests on the fitted dose curve; in most records, active means well fitted curve in the direction sought with a large enough effect; inconclusive means small, poorly fitted or top-dose-only effect, or another doubt; inactive means no such curve, though single readings can be large; an effect the other way counts as inactive or inconclusive.

SMILES	IL-1B inflam inh	TGFb SMAD3 inh	HT1080NT lethal	Giardia kill	HT1080 IDH1KD tx	HepG2 viability
COc1ccc(NCc2ccc(OC)c(Cn3ccnc3)c2)c(OC)c1	-69*	5%	-5%	0	-7%	-43%
CC(C)C(=O)N1CCN(c2ccc(NC(=O)c3cccs3)cc2)CC1	?	-1%	1%	-10	2%	2%
CC(C)(C)CC(C)(C)c1ccc(O)c(Cc2ccc(Cl)cc2Cl)c1	-72*	?	3.7µM*	-1	18µM*	-41%
Cn1cc(CNCc2cn[nH]c2-c2ccc(F)cc2)c(-c2ccc3c(c2)OCCO3)n1	-8	3%	4%	-10	0%	-3%
O=C1OC(c2ccc(F)cc2)CC1CN1CCOCC1 (stereo unspecified)	-11	38%	?	/	16µM*	3%
NC1=NC2(CCCCC2)n2c(nc3ccccc32)N1	-5	8%	-10%	-8	-6%	3%
Cc1ccc(NC(=O)COC(=O)/C(=C/c2cccs2)c2cccs2)cc1S(=O)(=O)N(C)C	-4	?	-8%	-13	-8%	-8%
O=C(CSc1ccccc1)Nc1nc2ccccc2[nH]1	26	-6%	12µM*	-2	?	-15%
Cc1nc(SC2CC(=O)N(c3cc(Cl)cc(Cl)c3)C2=O)nc2c1CCCC2 (stereo unspecified)	25	?	-19%	-7	-23%	-7%
COc1cccc(-c2nc(-c3ccc(C(=O)O)cc3)no2)c1	/	1%	/	6	/	-3%
COC(=O)Cc1ccc(NC(=O)c2ccc(NC(=O)c3ccco3)cc2)cc1	-88*	17%	?	-3	?	5%
COc1ccc(NC(=O)c2ccc3[nH]c(=O)c(=O)[nH]c3c2)c(OC)c1	29	-1%	-6%	6	2%	2%
COc1ccc(OC)c(S(=O)(=O)Nc2cc(OC)c(Cl)cc2OC)c1	-4	6%	-26%	4	-26%	-30%
CN1CCN(C(=O)C23CC4CC(C2)CC(c2ccccc2)(C4)C3)CC1	-53*	-2%	-25%	7	0%	-1%
COc1cc(NC(=S)NCCc2c[nH]c3ccccc23)c(OC)cc1Cl	-66*	?	?	21	?	-49%
CCCCC(CC)CN=C(N)NC(N)=NCCCCCCN=C(N)NC(N)=NCC(CC)CCCC (stereo unspecified)	-104*	?	7.3µM*	24	23µM*	11µM*
CCC(=O)NC(=S)Nc1ccc(-c2nc3ccc(C)cc3s2)cc1	-5	0%	28%	-1	13%	-6%
Cc1c(NS(=O)(=O)c2cccc(C(=O)NC(C)c3ccccc3)c2)c(=O)n(-c2ccccc2)n1C (stereo unspecified)	31	4%	6%	-9	23%	-5%
COc1cc2sc3cc(NCC[C@@H]4CCCN4C)ccc3c(=O)c2cc1OC	-60*	-8%	-3%	-12	-2%	-9%
Cc1cccc(NC(=O)CSc2nncn2N)c1C	18	-10%	3%	/	-2%	-3%
CCOC(=O)c1ccc(N2C(=O)c3n[nH]c(-c4cccs4)c3C2c2cccc(O)c2)cc1 (stereo unspecified)	/	11µM*	/	/	/	-82%
Cc1cccc(NC(=S)N=Nc2c(O)n(CN3CCOCC3)c3ccccc23)c1C	36	2.2µM*	-13%	19	-25%	-53%
CC(C)(C)C(=O)NCCc1nc2ccccc2n1CCCCOc1ccc(Cl)cc1	/	?	/	/	/	-95%
Cc1nc2ccccc2c(=O)n1/N=C/c1ccc(O)cc1O	75	4%	-21%	-2	?	-22%
CCOC(=O)c1c(S(=O)(=O)N2CCN(C3CCCCC3)CC2)c(C)n(C)c1C	-21	-16%	0%	-9	1%	1%
SMILES	IL-1B inflam inh	TGFb SMAD3 inh	HT1080NT lethal	Giardia kill	HT1080 IDH1KD tx	HepG2 viability
O=C(Nc1cccc(S(=O)(=O)N2CCCC2)c1)c1ccc2c(=O)n3c(nc2c1)CCCCC3	-62*	?	-17%	23	-15%	-30%
Cc1ccc(-n2nc(-c3ccccc3)cc2Nc2ccccc2N)cc1	-22	7%	16%	-1	16%	-8%
O=C(CC(=O)OCc1ccccc1)OCc1ccccc1	19	1%	0%	?	3%	2%
Cc1ccc(-c2c[n+](CC(=O)Nc3ccc(C)cc3C)c3n2CCC3)cc1	-73*	26%	-11%	-7	-16%	9%
COc1cccc(OC)c1OCCOc1ccc(C(=O)c2ccccc2)cc1	?	0%	-12%	15	-13%	-17%
Cc1oc2c(C)c(O)ccc2c(=O)c1-c1cnn(-c2ccccc2)c1	33	?	8%	-13	2%	-73%
CNc1ccccc(C(=O)/C=C/c2ccccc2OC)c1=O	-104*	?	-10%	-1	-22%	-13%
CN(C)S(=O)(=O)Oc1cccc(C(=O)Nc2ccccc2Cl)c1	-23	11%	1%	-7	-10%	-18%
COc1ccc2nc(C)cc(N3CCOCC3)c2c1	13	-16%	0%[9.24 µM]	-2	7%	5%
Cc1ccc(NS(=O)(=O)c2ccc(C(=O)NC3CCN(Cc4ccccc4)CC3)cc2)cc1	-93*	?	?	-13	-26%	-28%
O=C(CN1C(=O)NC2(CCCC2)C1=O)NC(c1ccccc1)c1ccccc1	-82*	31%	-3%	0	-10%	-32%
COc1ccc(CN2CCN(C(=O)c3ccc(CNS(=O)(=O)c4ccc(C)cc4)cc3)CC2)c(OC)c1OC	4	-17%	-14%	-15	-7%	-1%
COc1ccccc1CC(=O)Nc1ccc2c(c1)OC1(CCCC1)O2	-74*	3%	-7%	9	-12%	-5%
Cc1ccc(C2(c3noc(CN(C)CCO)n3)CCCC2)cc1	9	-3%	-5%	-24	-3%	-13%
CCOC(=O)c1[nH]nc(-c2cc(CC)c(O)cc2O)c1-c1cscn1	-61*	0%	?	-3	?	-34%
CCOC(=O)c1nc2cc3n(c(C)c-2c1C)C(C)C(C)=C3C (stereo unspecified)	-62*	2%	-8%	6	-12%	-5%
Cc1noc(C)c1COc1ccc(C(=O)O)cc1	15	-4%	?	-18	5%	-12%
CCOCCCNC(=O)c1ccc(NC(=O)C2CCCO2)cc1 (stereo unspecified)	11	-1%	4%	6	10%	2%
CCCCOc1ccc(S(=O)(=O)N2CCCCCC2)cc1	4	-21%	0%	0	-9%	-37%
COc1ccccc1CN(C)C(=O)c1cc(-c2cc(OC)c(OC)c(OC)c2)nc2ccccc12	?	-31%	15µM*	35	18µM*	-8%
